TWEAK Fn14 block = blocks TWEAK-Fn14 interaction in a reporter cell assay | TWEAK-stimulated Fn14 reporter cells, luciferase luminescence, 8 h | inhibition, % at 10 µM | 360,000 tested, 2% active; in the data active means inhibition above about 50%
TROY signal inh = TROY signaling inhibition. Q293 LMP1-TROYcd NF-kB luciferase reporter, 4 h. inhibition, % at 10 µM. 360,000 tested, 0.98% active. AID 1347056;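 active means compounds whose plate-normalised and pattern-corrected inhibition of the luciferase reporter signal at the single screening dose is 50% or more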
KKLEB cytotox = counter-screen for CF NF-kB inhibitors: cytotoxicity; activity change (cytotoxicity), % at 5 µM; 360,000 tested, 0.36% active; AID 602141; KKLEB CF airway cells viability, ATPlite luminescence, overnight; hits give low values; cells stimulated with P. aeruginosa culture filtrate;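 active means corrected activity change at or below -50% at 5 µM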
Peg3 prom inh-1 = inhibitors of Peg3 promoter | inhibition, % at 20 µM | AID 588405 | HeLa PEG-Prom luciferase reporter, luminescence, overnight | 360,000 tested, 1.7% active;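 active means inhibition of at least 50% at 20 µM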
CF NFkB block = inhibitors of cystic fibrosis induced NF-kB | KKLEB NF-kB-GFP reporter, PAF-induced, GFP fluorescence overnight | inhibition, % at 5 µM | 360,000 tested, 0.86% active | AID 588850;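 active means at least 50% inhibition at 5 µM, scaled per plate between neutral and stimulator controls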;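 further: PAF is a Pseudomonas aeruginosa culture filtrate used as stimulus; plate controls were PAF-stimulated DMSO wells for no effect and unstimulated DMSO wells for full effect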
HIF-2a block = inhibitors of HIF-2a. 786-0 RCC cells HIF-2a reporter, luciferase luminescence, overnight. inhibition, % at 18.8 µM. 360,000 tested, 0.72% active. AID 624352;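 active means inhibition of the luminescence signal of 40% or more relative to plate controls, in a single-dose primary screen at 18.75 µM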
Peg3 prom inh-2 = Peg3 promoter inhibition confirmation; HeLa PEG-Prom luciferase reporter, luminescence, overnight; 1,300 tested, 84% active; shares compounds with Peg3 prom inh-1; AID 602417; inhibition, % at 20 µM;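 active means at 20 µM dose, 40% or more inhibition averaged across four replicates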
CF NFkB inh conf = confirmation of cystic fibrosis induced NF-kB inhibitors; inhibition, % at 5 µM; KKLEB CF airway cells, PAF-induced NF-kB-GFP fluorescence, overnight; 1,300 tested, 64% active; shares compounds with CF NFkB block; in the data active means inhibition above about 40%;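 further: stimulus PAF is a Pseudomonas aeruginosa filtrate and not platelet activating factor; plate controls were DMSO wells with stimulus for no effect and unstimulated DMSO wells for full effect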
* = called active by the depositor; nt = no result given. Hits are enriched below; roughly 4% of the tested compounds scored in any of these assays.

SMILES	TWEAK Fn14 block	TROY signal inh	KKLEB cytotox	Peg3 prom inh-1	CF NFkB block	HIF-2a block	Peg3 prom inh-2	CF NFkB inh conf
COc1cc(OC)c(OC)cc1CCC(C)NCCC(c1ccccc1)c1ccccc1 (configuration not stated)	0	-20	-11	97*	5	4	88*	nt
CCCCNC(=S)N(C)/N=C/c1ccc(OCC(=O)Nc2ccc(OC)cc2)c(OC)c1	36	22	8	41	54*	-16	nt	36
Fc1ccccc1-c1csc(=Nc2cccnc2)n1CCCn1ccnc1	55*	25	-13	-67	66*	-33	nt	71*
COc1cccc(OC)c1C(=O)Nc1cc(C)nn1-c1nc2ccccc2[nH]1	38	30	-17	54*	78*	-34	71*	53*
Cc1ccc(C(=O)Nc2cnc3ccccc3c2)cc1	105*	87*	-20	99*	-5	84*	94*	nt
COc1ccc(-n2nc(C(=O)NCC(=O)Nc3cc(OC)c(OC)c(OC)c3)c3ccccc3c2=O)cc1OC	1	4	-26	55*	83*	6	44*	90*
COc1ccc(/C=C2\SC(=S)N(CCCC(=O)N3CCOCC3)C2=O)cc1OC	22	-2	5	0	17	-5	nt	nt
CC(C)Oc1ccc2ccccc2c1C=O	-4	-8	-8	-8	0	-9	nt	nt
CCCS(=O)(=O)c1ncc(Cl)c(C(=O)Nc2ccc(S(=O)(=O)Nc3ncccn3)cc2)n1	-1	-18	-2	14	20	-5	nt	nt
O=C1C(c2ccnc3ccccc23)=C(O)c2ccccc21	94*	59*	3	88*	-142	-10	0	nt
COc1cccc(CN(C)C(=O)C(CCSC)NS(=O)(=O)c2ccc3c(c2)OCCO3)c1OC (configuration not stated)	-4	17	15	56*	74*	7	62*	79*
Cc1cccc(CN2C(=O)/C(=C\c3ccc(C(=O)NCCN4CCOCC4)cc3)Sc3ccccc32)c1	41	62*	5	92*	82*	9	92*	-16
Cc1ccc(-n2[nH]c(C)c(/C=N/Nc3ccc([N+](=O)[O-])cc3[N+](=O)[O-])c2=O)cc1C	43	40	-30	15	44	-6	nt	nt
COc1ccc(-c2nc3c(C)cc(Br)cn3c2Cc2ccsc2)cc1OC	-4	13	-8	-6	-7	-1	nt	nt
COc1cc2nc(N3CCN(C(=O)C4COc5ccccc5O4)CC3)nc(N)c2cc1OC (configuration not stated)	-36	-5	-4	-4	-15	2	nt	nt
Cc1cc(C)cc(Nc2nc3ccccc3c(=O)[nH]2)c1	-3	-29	3	-44	7	-29	nt	nt
CC(C)(C)OC(=O)NCc1ccc(NC(=O)c2nc[nH]c2C(=O)NCCN(CCNC(=O)c2[nH]cnc2C(=O)Nc2ccc(CNC(=O)OC(C)(C)C)cc2)CCNC(=O)c2[nH]cnc2C(=O)Nc2ccc(CNC(=O)OC(C)(C)C)cc2)cc1	-28	1	3	9	-25	15	nt	nt
COc1ccc(Nc2c3c(nc4ccccc24)CCCC3)cc1OC	-1	-7	-6	5	-3	22	nt	nt
c1ccc(-c2cc(-c3nc4ccccc4[nH]3)c3ccccc3n2)cc1	55*	23	-8	81*	56*	-59	89*	-87
Cc1cc([N+](=O)[O-])nn1CC(=O)N1CCN(Cc2ccccc2)CC1	9	-2	-6	16	12	15	nt	nt
COc1cccc(/C=N/Nc2nc(Nc3ccccc3)nc(-n3nc(C)cc3C)n2)c1O	35	-44	-12	32	-20	-94	nt	nt
O=C(Nc1ccccc1)c1nc[nH]c1C(=O)NCCCCNC(=O)c1[nH]cnc1C(=O)Nc1ccccc1	35	-3	-13	60*	54*	4	56*	59*
Cc1ccc(S(=O)(=O)/N=C(\CCl)N2CCOCC2)cc1	5	12	-14	58*	58*	24	39	70*
CC(C)c1ccc(OCc2cccc(C(=O)N/N=C/c3cccnc3)c2)cc1	-13	-7	-10	-138	-37	17	nt	nt
CC(=O)c1ccc(-c2cnc3c(NC=O)cc(-c4ccccc4Oc4ccccc4)cn23)cc1	59*	14	-27	55*	58*	24	63*	45*
SMILES	TWEAK Fn14 block	TROY signal inh	KKLEB cytotox	Peg3 prom inh-1	CF NFkB block	HIF-2a block	Peg3 prom inh-2	CF NFkB inh conf
Cc1ccc(-c2cc(C(=O)Nc3nccs3)c3ccccc3n2)c(C)c1	45	2	-6	91*	-36	10	61*	nt
CCOc1ccccc1NC(=O)CSc1nnc(C2CC2)n1CC	4	1	-1	-2	-4	13	nt	nt
COc1ccccc1CN(C)C(=O)c1cc(-c2cc(OC)c(OC)c(OC)c2)nc2ccccc12	27	-7	-32	53*	74*	-2	56*	10
CCCCCCSc1cc(-c2nc3ccc(C)cn3c2NCCCC)ccc1OC	16	-27	-10	79*	38	-36	93*	nt
COCC(=O)N1CCCC(C(=O)c2ccc3c4c(cccc24)CC3)C1 (configuration not stated)	-13	1	-3	-25	-12	-19	nt	nt
CCN1CCc2c(sc(NC(=O)c3ccc(S(=O)(=O)N4CCCCCC4)cc3)c2C(=O)NC)C1	-8	-10	6	71*	5	16	62*	nt
O=C(CN(c1ccc(Cl)cc1)S(=O)(=O)c1ccc(Cl)c([N+](=O)[O-])c1)NCCc1ccccc1	-5	-21	-1	87*	-9	7	31	nt
Cc1n[nH]c(C)c1C(=O)CC1(O)C(=O)N(CCc2ccccc2)c2ccc(Cl)cc21 (configuration not stated)	21	7	3	8	4	15	nt	nt
CCOC(=O)c1c(-c2ccccc2)csc1NC(=O)CCN1C(=O)c2ccccc2C1=O	-10	7	0	1	3	7	nt	nt
C[C@H](CO)N1C[C@H](C)[C@@H](CN(C)CC2CCCCC2)Oc2c(NS(=O)(=O)c3cccs3)cccc2C1=O	9	13	3	2	-7	7	nt	nt
COc1ccc(-c2c(-c3cc(OC)cc(OC)c3)n(C)c3ccc(-c4ccc(S(N)(=O)=O)cc4)cc23)cc1	-41	8	-13	53*	39	20	30	nt

High-throughput results from PubChem BioAssay.
